# Results reported in PubChem BioAssay (NCATS).
# Records with an inconclusive call do not appear. Active and inactive are the calls of the source. Unless noted, the call rests on the fitted dose curve; in most records, active means well fitted inhibition curve with a large enough effect; inconclusive means small, poorly fitted or top-dose-only effect; inactive means flat fitted curve, though single readings scatter.
# Assays:
# [1] = qHTS profiling for inhibitors of Plasmodium falciparum proliferation (AID 504749); further: potency means the concentration at half of the fitted maximal effect;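 on activity, negative = inhibition: 0% = DMSO vehicle and full inhibition = artemisinin control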; on all read-outs here: nearly all actives have a fitted effect of over 60% in size; settings: P. falciparum in erythrocytes, SYBR Green DNA, 72 h; for activity, negative = inhibition: at 28.7 µM (top of the series)
# Summary of the method: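 Fluorescence of SYBR Green-bound parasite DNA, read at 485/535 nm, served as the growth measure. Infected erythrocytes were cultured with compound 72 h; artemisinin (0.29 uM) and DMSO wells defined the normalization range.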
# [2] = qHTS drug screen for cell cycle checkpoint inhibitors in PARPi-resistant BRCA-mutant ovarian cancer cell lines. (AID 1963452; calls by dose curve); settings: PEO1/OlaR viability, CellTiter-Glo luminescence, 96 h, stronger effect = lower value
# Summary of the method: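 PEO1, PEO4 and PEO1/OlaR ovarian cancer cells, 600 per well, exposed 96 h at 37C to a dilution series. Viability read by CellTiter-Glo luminescence, normalized to DMSO and empty wells; activity summarized as Z-AUC.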
# [3] = qHTS for identification of novel therapeutic agents for treatment of microphthalmiaassociated transcription factor (MiT) renal cell carcinoma (RCC) (AID 1963991); settings: CellTiter-Glo, 48 h, stronger effect = lower value
# Source text: PI: Marston Linehan Ph.D.
# Urologic Oncology Branch, Center for Cancer Research (CCR)
# National Cancer Institute (NCI), National Institute of Health (NIH), Bethesda, Maryland
# MiT-Renal Cell Carcinoma (RCC) is characterized by genomic translocations involving microphthalmia-associated transcription factor (MiT) family members TFE3, TFEB, or MITF. MiT-RCC represents a specific subtype of sporadic RCC that is predominantly seen in young patients and can present with heterogeneous histological features making diagnosis challenging. Moreover, the disease biology of this aggressive cancer is poorly understood and there is no accepted standard of care therapy for patients with advanced disease. Tumor-derived cell lines have been established from human TFE3-RCC providing useful models for preclinical studies. TFE3-RCC tumor derived cell lines and their tissues of origin were characterized by IHC and gene expression analyses. An unbiased high-throughput drug screen was performed to identify novel therapeutic agents for treatment of MiT-RCC. Potential therapeutic candidates were validated in in vitro and in vivo preclinical studies. Mechanistic assays were conducted to confirm the on-target effects of drugs. The results of a high-throughput small molecule drug screen utilizing three TFE3-RCC tumor-derived cell lines identified five classes of agents with potential pharmacological efficacy, including inhibitors of phosphoinositide-3-kinase (PI3K) and mechanistic target of rapamycin (mTOR), and several additional agents, including the transcription inhibitor Mithramycin A. Upregulation of the cell surface marker GPNMB, a specific MiT transcriptional target, was confirmed in TFE3-RCC and evaluated as a therapeutic target using the GPNMB-targeted antibody-drug conjugate CDX-011. […] The results of the high-throughput drug screen and validation studies in TFE3-RCC tumor-derived cell lines have provided in vitro and in vivo preclinical data supporting the efficacy of the PI3K/mTOR inhibitor.
# SEQUENCE No. (e.g., 1, 2, 3, etc.); […] (e.g., Cells, Incubation, Reagent, etc.); VALUE; DESCRIPTION.
# 1; Cells; 3 uL; white, solid-bottom Grenier assay plate.
# 2; Compounds; 23 nL; Kalypsis pin-tool (Wako USA).
# 3; Incubation; 48 hr; 37 C, 5% CO2, 95% humidity.
# 4; Reagent; 3 uL; CellTiter-Glo reagent (Promega).
# 5; Incubation; 15 min; room temperature.
# 6; Detection; Luminescence; ViewLux plate reader (PerkinElmer).
# NOTES (numbers refer to Sequence numbers above)
# 1. Quantitative high-throughput screening (qHTS) of 1912 pharmacologically defined small molecule compounds was conducted on three TFE3-fusion cell lines bearing three different fusion partners (UOK109, UOK124, UOK145). Briefly, 500 cells in complete growth media were plated into white, solid-bottom, 1536-well tissue culture treated plates (Grenier Cat. 789173-F) using a Multidrop Combi cassette dispenser.
# 2. Twenty-three nanoliter of 1912 pharmacologically defined small molecule compounds of the NCATS Mechanism Interrogation PlatE (MIPE) version 4.0 were added to each assay plate using a Pintool Dispenser (Wako) equipped with 1536 pin head.
# 3. Plates were covered with stainless steel gasketed lids and incubated for 48 hours at standard cell culture conditions.
# 4. Viability was assessed by adding 3uL of CellTiter-Glo detection reagent (Promega).
# 5. Plates were covered with gasket lids and incubated for 15 minutes at room temperature.
# 6. Luminescence was measured on a ViewLux plate reader (PerkinElmer). Post-screen data processing used DMSO controls as 100% viability and empty wells as 0% viability and dose response curve fitting was done for all 11 concentrations for each compound.
# [4] = measured here: PEO1 parental Z-AUC
structure (smiles),measurement,setting,value
C=CCOC(Cn1ccnc1)c1ccc(Cl)cc1Cl (centres undefined),Potency,[1]; parasite line B,10 µM (active)
C#C[C@]1(O)CC[C@H]2[C@@H]3CCC4=CC(=O)CCC4=C3C=C[C@@]21CC,Potency,[1]; parasite line B,6.31 µM (active)
CCCCCCCCC(=O)NCc1ccc(O)c(OC)c1,"activity, negative = inhibition",[1]; parasite line A,-0.439% (inactive)
same,"activity, negative = inhibition",[1]; parasite line B,7.79% (inactive)
CCCCCCCCCCCC[N+](C)(C)CCOc1ccccc1,Potency,[1]; parasite line A,3.55 µM (active)
same,Potency,[1]; parasite line B,5.01 µM (active)
ClC1=C(Cl)C2(Cl)C(CBr)CC1(Cl)C2(Cl)Cl (centres undefined),"activity, negative = inhibition",[1]; parasite line A,-10.4% (inactive)
same,"activity, negative = inhibition",[1]; parasite line B,-10.5% (inactive)
Cc1c(Cl)c(=O)oc2cc(OP(=O)(OCCCl)OCCCl)ccc12,Potency,[1]; parasite line A,8.91 µM (active)
C#C[C@]1(O)C=C[C@H]2[C@@H]3CCC4=CC(=O)CC[C@@H]4[C@H]3CC[C@@]21CC,Z-AUC,[2],1.19 (inactive)
same,Z-AUC,[2]; [4],1.82
same,Z-AUC,[2]; measured here: PEO4 Z-AUC,1.32
O=C(CCCN1CCC(n2c(=O)[nH]c3ccccc32)CC1)c1ccc(F)cc1,Potency,[1]; parasite line A,3.16 µM (active)
same,Potency,[1]; parasite line B,3.16 µM (active)
Cc1ccc(N=CN(C)C=Nc2ccc(C)cc2C)c(C)c1,"activity, negative = inhibition",[1]; parasite line A,5.73% (inactive)
same,"activity, negative = inhibition",[1]; parasite line B,9.78% (inactive)
C[C@@H]1O[C@@H](O[C@@H]2C=C3CC[C@@H]4[C@H](CC[C@]5(C)[C@@H](c6ccc(=O)oc6)CC[C@]45O)[C@@]3(C)CC2)[C@H](O)[C@H](O)[C@H]1O,Z-AUC,[2],-2.1 (inactive)
same,Z-AUC,[2]; [4],-2.52
same,Z-AUC,[2]; measured here: PEO4 Z-AUC,-2.14
c1cc2c(c(N3CCNCC3)c1)OCCO2,"activity, negative = inhibition",[1]; parasite line A,8.64% (inactive)
same,"activity, negative = inhibition",[1]; parasite line B,11.7% (inactive)
COc1ccc(C(=O)N2CCCC2=O)cc1,Z-AUC,[2],-0.603 (inactive)
same,Z-AUC,[2]; [4],0.111
same,Z-AUC,[2]; measured here: PEO4 Z-AUC,-0.65
same,"activity, negative = inhibition",[1]; parasite line A,4.48% (inactive)
same,"activity, negative = inhibition",[1]; parasite line B,11% (inactive)
CCS(=O)(=O)C(C)(C)S(=O)(=O)CC,"activity, negative = inhibition",[1]; parasite line A,9.89% (inactive)
same,"activity, negative = inhibition",[1]; parasite line B,19.2% (inactive)
CCNc1nc(Cl)nc(NCC)n1,"activity, negative = inhibition",[1]; parasite line A,3.24% (inactive)
C[C@]12C=CC(=O)C=C1CC[C@@H]1[C@@H]2CC[C@@]2(C)[C@H]1CC[C@]2(C)O,"activity, negative = inhibition",[1]; parasite line A,0.454% (inactive)
same,"activity, negative = inhibition",[1]; parasite line B,5.05% (inactive)
O=C(O)c1nn(Cc2ccc(Cl)cc2Cl)c2ccccc12,Z-AUC,[2],0.664 (inactive)
same,Z-AUC,[2]; [4],0.662
same,Z-AUC,[2]; measured here: PEO4 Z-AUC,0.605
same,z-score,"[3]; TFE3-RCC UOK109 viability, measured here: UOK109 Z-AUC",0.154
same,z-score,"[3]; TFE3-RCC viability, measured here: UOK124 Z-AUC",0.856
same,z-score,"[3]; TFE3-RCC viability, measured here: UOK145 Z-AUC",-0.814
same,"activity, negative = inhibition",[1]; parasite line A,-9.19% (inactive)
same,"activity, negative = inhibition",[1]; parasite line B,-4.8% (inactive)
